Assay results from the supplement of paper PMC10681739.
The full ranking holds about 4,100 sequences; the median of “arbitrary fluorescence units” is about 780, and the highest 2% start at about 22,000. What follows is part of a selection rich in the highest values, with near analogues and random picks from the rest.

The sequences below were run against T1, ETS1 (UniProt P14921) (assay: ETS1 binding intensity (PBM fluorescence), ETS1 alone (arbitrary fluorescence units); higher = stronger binding). Conditions: ETS1 concentration 1 nM; RUNX1 concentration 0 nM.
T1 sequence: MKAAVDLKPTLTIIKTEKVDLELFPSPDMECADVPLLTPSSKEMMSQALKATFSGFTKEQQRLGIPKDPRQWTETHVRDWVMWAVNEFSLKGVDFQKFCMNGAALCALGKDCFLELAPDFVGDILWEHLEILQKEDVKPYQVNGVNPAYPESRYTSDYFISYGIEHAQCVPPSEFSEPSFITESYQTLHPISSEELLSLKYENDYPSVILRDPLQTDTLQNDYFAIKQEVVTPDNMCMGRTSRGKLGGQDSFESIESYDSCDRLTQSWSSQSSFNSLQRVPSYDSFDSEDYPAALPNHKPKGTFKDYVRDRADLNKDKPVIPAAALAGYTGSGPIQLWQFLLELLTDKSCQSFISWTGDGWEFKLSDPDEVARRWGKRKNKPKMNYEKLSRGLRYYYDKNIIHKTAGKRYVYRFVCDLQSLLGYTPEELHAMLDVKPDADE
Experimental: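 gcPBM on 36-bp genomic-derived probes (partner site mutated) containing one ETS1 site and no RUNX1 site. Recombinant human ETS1 (1 nM) was incubated alone or with RUNX1 (25 nM) and detected by anti-ETS1 antibody fluorescence. Values are medians over 4 replicate spots (not normalised). The probes sit in constant array flanks that are not printed.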

Sequence | ETS1 binding intensity
AGAAAACTACATTCAATTCTCTTTACACAGGATGTT | 661
CGACGTCACTTCCGCTGGTTCAAGCACCGTGAGACT | 21400
GGGTCCTTCCGGGTTTTGTGTCGAATCTACGGCGGC | 7400
GAGGGCTGCTTCCTGCTCTGTGGAGGCCGCTGAGGG | 6710
AGCACCAGTGTTGTCTCTGCTTCCGGTCCTTATGGT | 7490
GCACTTCCGGAGCCGGGCGTCTACAGGCCGAGGCCA | 28500
ACAAAAAAATCACACACCCAACGGAAACCATAGAGA | 669
ACTTTGTCAGTGTAGTTTTCACATCCTGTCCTAGCT | 2870
GCTCGCAGCCCCAAGAGGTGGCCTTCGGTTCCGGGG | 382
CACTTCCTGCCCTCTTCCACTTTCAAAATCACATCA | 31900
GAGAACTTCCGGTGCGCTCCCCGGGACTGCAGTCCC | 46000
CCCACTTCCTGTCTGCTTCCCTCCTCCGCTCAGACC | 28400
GGCCGACGGGAAGTGTAGTCCGGCCTGCAGTCCGGG | 1970
CTTATCAACTACCAAGAGACATTTCCCCTTTGTACT | 558
CGGCCGCCGTTTAGGGCGGCCCCGGAAGCGGGGCGC | 531
TATTTCCTGTGCACAGAAGCAGCTGGGCCGAAGAGT | 34400
GTAGCAACAGCAGGCTCACACACCGGAAGTGCTCGC | 9380
ACCAAGTTTCGGGCAGGATCTTCCTGTAGTTTGCCT | 566
CCGGGACCTCGGCTTGGGCTCACGGCCACTTCCGAC | 393
CTGTCTGCTTCCCGTGGCCAGCCCTGATCGCGGCCC | 953
CCTCTGCCCAACCCCAATTTTCCCTTCCTCCGCCTT | 543

Sequence | ETS1 binding intensity
GGCCTCGCGGCGTCTCTGCTGCTTCCGCCTTCCCGG | 854
TACTCTAAAGCACTTCAAACCTCCACTTCCTGCCCC | 2240
CAGCCAGCGCACCTCCTCCTCAGCTTCCTCTGGTGC | 620
CGCCGAACTTCCGGCAGTAAATTCCGTGGATTCCCG | 27100
GCACTCATTTCCTGTCCCCTGTAGTTTAAAGGTTTT | 19700
TTGCATGTAGTTTAGGCTGTAGTTTCCTCCTGTAGT | 534
AGTTTCCTGAACTCAGAGCACAGTTCTGGTGCAGAA | 6300
TCCCTCCTTCCGCTCTGGTTTTGGGGTTGCTTGCTG | 6220
GGGCCCCTCAGCCCGACCGCCTGACCGGAAGTGCAG | 5030
GGATCGGCCTGAGGTGTGTCTCATTTCCTGTAGGTA | 2130
CTTTTTGATTTCCTCAAGCATCCCAGAAATACACAG | 2020
CTCTTCCGGCCGCGAGGAGCGCGACAGCGGCCCCTG | 14400
AGTAACCAGCAGGCTGTGCCGGCAGGATGTTGTCTT | 469
CACCTGACTACAAGGCACACGAACATCCTTATCACA | 655
TGAGGTGCTAAAGCACCAAGCACTTCCTGCTGTTAG | 3380
GGCGGCTGTGAGCGCAAAACCCAAAACTTCCGATGG | 452
GCACCACCGGAAGTAGGGCTCAACCTCCGCTCATTT | 24400
GGCCTACGGGAGGGCCCGCCTTGGCTGCTTCCGCAG | 310
TCACAATCGCTCACAAAGACAGGAAGTAACTGTCAG | 3450
GGTCGCTCTGGTGACGGGGGAGGAAATTCTGTCCGT | 512
CTGAAACAGGAAACAGACAAAGTCACAAGGTTCGCA | 5430

Sequence | ETS1 binding intensity
GGGGACCGGAAAGGGAGGGGTGGGCCGTAGGCGCCG | 4430
GATGAGGGCTTGCGCGCAAACAGCCCGGAAATGAGG | 1010
TGACAGACCCGGAAATAAGAGGAGACAACACACTTG | 4440
GTCCTCTTCCTGTCCCCCAGGTGGGCATGTGATTTG | 6800
GTCCCCTCGGTGTCACAGCAATATCCGTTCTTTGAT | 1190
TCGCTTCCGGTGTCGGTTACAGACTGGGGTTGCCAT | 30000
CTCAGACCCTCAGTGAGGTCTGACGTCATTTCCTGC | 734
CCCGGCGGCTACTTTCGGTCACTTTCGCCGGAACCT | 444
GGACGCTTCCGGTGGAAGGGAGCTGTTACGGGGCTT | 32900
GGAGGGGCTGGCCGGAAGTGAACCGAAGAGCACGCT | 16700
TTCTATCCTGCCTTGCATGTCTTTAATCACACTGAG | 1540
CCGAGCGCATTTTACGTGGTGCTGCATTTCCGGTAG | 3930
ACAACTTCCTGTGGGATTTTTGGTGTCTACGGCTCA | 37400
GGGGGAGTTTTCGGAAGCGCTAACAGCGTTGGGGCC | 566
TTCTCTGGGGACAATTAGGGTTTCTGGGTTTCCTGA | 457
GTGGCTGTCGTTGAACTGACTCTCGGGTTTCCGCTC | 606
GGGGCAGGAAGTGGAGGTTTGAAGTGCTTTAGAGTA | 7390
GATGACTTCCTCAGTTCAGGGCTATGTACGGGGGAG | 4670
CCATTGGCGGGCGGCTTGAATGACGGAAGTGACGGC | 872
GACTTCCTGTTGAAGATTGGCCTCTTCGGTAGCACA | 44600
CGGCCTCTTCCGGTCACCTGGCCCGTCGCTGTCCCG | 17300
